Experimental findings from PubChem BioAssay (Tox21) are described below.

Values joined by “and” are separate entries in the source; they are usually repeats but may differ in a detail not shown here. Equal entries are not always repeated. Results filed as inconclusive are left out. Unmarked numbers belong to inactive results. Active and inactive are the calls of the source. The call rests on the fitted dose curve; in most records, active means well fitted cell-killing curve with a large enough effect in the repeat runs; inconclusive means weak or mixed curves, or effect the other way; inactive means flat fitted curve, though single readings scatter.
On the % scale 0 is the no-effect control and ±100 the full control effect; potency means the concentration at half of the fitted maximal effect.

The assay in a line: qHTS assay to identify small molecule antagonists of the androgen receptor (AR) signaling pathway using the MDA cell line - cell viability counter screen (AID 743041; further: nearly all actives have a fitted effect of over 45% in size). The settings on record: MDA-kb2 viability, CellTiter-Fluor, 16 h, cells co-treated with R1881 androgen agonist; series mostly up to 70.3 µM; viability change, negative = cytotoxic: at the top concentration. The source says: National Center for Advancing Translational Sciences [NCATS]
NIH Chemical Genomics Center [NCGC]
U.S. Environmental Protection Agency [EPA]
National Institutes of Environmental Health Sciences [NIEHS]
National Toxicology Program [NTP]
U.S. Food and Drug Administration [FDA]
Androgen receptor (AR), a nuclear hormone receptor, plays a critical role in AR-dependent prostate cancer and other androgen related diseases. Endocrine disrupting chemicals (EDCs) and their interactions with steroid hormone receptors like AR may cause disruption of normal endocrine function as well as interfere with metabolic homeostasis, reproduction, developmental and behavioral functions. To identify the compounds that inhibit AR signaling, MDA-kb2 AR-luc cell line (from ATCC, deposited by Wilson et al.) was used to screen the Tox21 10K compound library. MDA-kb2 AR-luc cell line is human breast carcinoma cell line that was stably transfected with a luciferase reporter gene under control of the MMTV promoter containing response elements for both androgen receptor (AR) and glucocorticoid receptor (GR). The cytotoxicity of the Tox21 compound library against the MDA-kb2 AR-luc cell line was tested in parallel by measuring the cell viability using CellTiter-Fluor assay (Promega, Madison, WI) in the same wells.
Tox21 Assay Protocol Summary:
MDA-kb2 AR-luc cells were dispensed at 3,000 cells/4 uL/well of culture medium into white wall/solid-bottom 1536-well plates using a Multidrop Combi (ThermoFisher Scientific, Waltham, MA) dispenser. After the assay plates were incubated at a 37C and 0% CO2 for 5 hr, 23 nL of compounds dissolved in DMSO, positive controls or DMSO only was transferred to the assay plate by a Pintool station (Kalypsys, San Diego, CA), followed by addition of 1 uL of agonist (R1881) in culture medium using a Bioraptr Flying Reagent Dispenser (FRD) workstation (Beckman Coulter, Indianapolis, IN, USA). The plates were incubated at a 37C and 0% CO2 for 16 h. After 15.5 h incubation, 1uL of CellTiter-Fluor reagent (Promega) was added using a Bioraptr FRD to each plate for measuring cytotoxicity. The fluorescence intensity was quantified on a ViewLux plate reader (PerkinElmer, Shelton, CT) following 30 min incubation at 37C and 0% CO2.
On the technique in general: In qHTS, concentration-response curves come from the screen itself.
Take `CC(C)CCOCc1ccccc1`: the “viability change, negative = cytotoxic” value was 5.39%.

Consider `NC(Cc1ccc(Cl)cc1)C(=O)O` (stereo not given), for which the “viability change, negative = cytotoxic” value was 2.3%.

Consider `O=C(Oc1ccccc1)c1ccccc1O`, for which the Potency entry was “inactive”.

Consider `C=CC(=O)OCCCCCCCC`, for which the “viability change, negative = cytotoxic” value is -1.11%.

Regarding `CCn1c2ccccc2c2cc(N)ccc21`, the Potency result is “inactive”.

With `NC12CC3CC(CC(C3)C1)C2`, the “viability change, negative = cytotoxic” value was -1.9%.

For `CO[Si](OC)(OC)c1ccccc1`, the “viability change, negative = cytotoxic” value is -3.11%.

For the compound `NC(N)=Nc1nc(CSCC/C(N)=N/S(N)(=O)=O)cs1`, the Potency entry is “inactive”.

For the compound `Cc1ccc(S(=O)(=O)Oc2ccc(N=Nc3ccc(-c4ccc(N=Nc5c(O)ccc6cc(S(=O)(=O)O)cc(S(=O)(=O)O)c56)c(C)c4)cc3C)cc2)cc1`, the Potency was 54.7 µM (active) and 35.5 µM (active).

For the compound `Nc1ccc2cc3ccccc3cc2c1`, the Potency entry was “inactive”.

Regarding `Cc1cccc([N+](=O)[O-])c1C(=O)O`, the “viability change, negative = cytotoxic” value was 2.36%.

As for `C=C(C)C1CC=C(C)C(OC(C)=O)C1` (stereo not given), the Potency entry was “inactive”.

Turning to `CCn1cc(C(=O)O)c(=O)c2cc(F)c(N3CCNC(C)C3)c(F)c21` (stereo not given), the Potency entry was “inactive”.

As for `CCN(CC)C(=S)SSC(=S)N(CC)CC`, the Potency was 376 nM (active) and 243 nM (active) and 222 nM (active).

As for `COC(c1ccccc1)(c1ccccc1)[C@H](Oc1nc(C)cc(C)n1)C(=O)O`, the “viability change, negative = cytotoxic” value is 8.44%.

As to `Nc1cc(S(=O)(=O)O)cc2cc(S(=O)(=O)O)cc(O)c12`, the “viability change, negative = cytotoxic” value was -19.1%.

Consider `Clc1ccc2c(c1)C(N1CCNCC1)=Nc1ccccc1O2`, for which the “viability change, negative = cytotoxic” value was -10.6%.

As for `CCCOC(=O)c1cc(O)c(O)c(O)c1`, the Potency entry was “inactive”.

As to `CCCCCCCCCCCCCC[P+](CCCC)(CCCC)CCCC`, the Potency was 21.6 µM (active) and 6.11 µM (active).

Regarding `OCCN1CCNCC1`, the Potency entry was “inactive”.

For the compound `CC(C)(c1ccccc1)c1ccc(Nc2ccc(C(C)(C)c3ccccc3)cc2)cc1`, the Potency entry is “inactive”.

As for `COc1ccc(Cc2cnc(N)nc2N)cc1OC`, the “viability change, negative = cytotoxic” value is 6.25%.

Turning to `c1ccc2c(c1)-c1cccc3c1c-2cc1ccccc13`, the “viability change, negative = cytotoxic” value was -0.204%.

Consider `O=C1NCC2(CCN(CCc3ccccc3)CC2)O1`, for which the “viability change, negative = cytotoxic” value is 27.6%.

In the case of `CC(=O)N[C@@H](CS)C(=O)O`, the Potency result was “inactive”.

`Oc1c(Cl)cc(Cl)cc1Sc1cc(Cl)cc(Cl)c1O`: the Potency was 55.4 µM (active).

As for `CNC1(C)C2CCC(C2)C1(C)C` (stereo not given), the “viability change, negative = cytotoxic” value was 5.45%.

In the case of `NCCO`, the “viability change, negative = cytotoxic” value was 0.212%.

On to `O=C(O[C@@H]1Cc2c(O)cc(O)cc2O[C@@H]1c1cc(O)c(O)c(O)c1)c1cc(O)c(O)c(O)c1`, for which the “viability change, negative = cytotoxic” value is -8.2%.

For `CNCCC(Oc1ccc(C(F)(F)F)cc1)c1ccccc1` (stereo not given), the Potency was 27.8 µM (active) and 53.8 µM (active).

With `CCCCC(CC)COC(=O)CC(C(=O)OCC(CC)CCCC)S(=O)(=O)O` (stereo not given), the Potency result was “inactive”.

Take `CCCN[C@H]1CCc2nc(N)sc2C1`: the Potency entry was “inactive”.

Regarding `CCN(CC)CCOc1ccc(/C(=C(\Cl)c2ccccc2)c2ccccc2)cc1`, the “viability change, negative = cytotoxic” value is -1.32%.

Take `Cc1ccnc2c1NC(=O)c1cccnc1N2C1CC1`: the Potency entry is “inactive”.

Take `c1ccc2n[nH]nc2c1`: the Potency result is “inactive”.

Regarding `Oc1c(Cl)cc(Cl)c(Cl)c1Cc1c(O)c(Cl)cc(Cl)c1Cl`, the Potency was 13.3 µM (active) and 17.2 µM (active) and 19.3 µM (active).

Consider `C=CS(=O)(=O)O`, for which the Potency entry was “inactive”.

For the compound `COc1ccc(COC(C)=O)cc1`, the Potency entry is “inactive”.

With `CC(=O)C1=C(C)[C@@H]2C[C@@]3(C1)[C@H](C)CC[C@H]3C2(C)C`, the Potency entry is “inactive”.

Consider `CCC[C@H](N[C@@H](C)C(=O)N1[C@H](C(=O)O)C[C@@H]2CCCC[C@@H]21)C(=O)OCC`, for which the “viability change, negative = cytotoxic” value was 2.24%.
